# Tg IFNy HTS: T. gondii growth inhibition with IFN-gamma, primary screen, cell-based; Toxoplasma gondii growth in IFN-gamma-treated host cells; hits give low values; activity change, negative = inhibition, % (concentration not given with the values); actives 3.8% (n = 69,000); AID 1259416, 2018; in the data active means activity change below about -70%, passing the limit was not always enough;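 further: host cells are HeLa cells infected with Toxoplasma gondii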
# A number is an active result; – = inactive; ! = repeats disagree. Shown is part of a subset that was picked to be rich in hits.
SMILES,Tg IFNy HTS
Cc1ccc(NC(=O)c2nc(Nc3ccccc3)c3ccccc3n2)cc1,–
CC(=O)O[C@H]1CC[C@@]2(C)C(C[C@@H](OC(C)=O)[C@]3(C)C2CC[C@@]2(C)[C@H](c4ccoc4)OC(=O)[C@H]4O[C@]423)C1(C)C (stereo not given in full),–
CCN1CCOCC2(CCCN(C(=O)Cc3ccsc3)C2)C1 (stereo not given),-80.3
CC(C)OCC12CCCOC1CCN(C(=O)C1=CCCC1)C2 (stereo not given),–
CCS(=O)(=O)N1CC2(C1)CN(S(=O)(=O)c1cn(C)cn1)[C@@H](CO)c1[nH]c3cc(OC)ccc3c12,–
CCC(C)[C@H]1O[C@]2(C=C[C@@H]1C)C[C@@H]1C[C@@H](C/C=C(\C)[C@@H](OC3C[C@H](OC)C(O[C@H]4C[C@H](OC)[C@@H](NC(C)=O)[C@H](C)O4)[C@H](C)O3)[C@@H](C)/C=C/C=C3\CO[C@@H]4[C@H](O)C(C)=C[C@@H](C(=O)O1)[C@]34O)O2 (stereo not given in full),–
Cn1nc(C(F)(F)F)cc1-c1ccc(NC(=O)Nc2cccc(C(F)(F)F)c2)s1,-90
Fc1ccc2nc(-c3ccc(Br)cc3)nc(SCC3CCCCC3)c2c1,–
NC(N)=N/N=C/c1ccc(OS(=O)(=O)c2ccccc2)cc1,-76.8
CC1=C(C(=O)OCCN(Cc2ccccc2)c2ccccc2)C(c2cccc([N+](=O)[O-])c2)C(P2(=O)OCC(C)(C)CO2)=C(C)N1 (stereo not given),–
COCCNC(=O)[C@H]1CC[C@H]2[C@H](CCN2C2CCOCC2)O1,–
COc1ccc(CNc2nc(-c3ccc(OC)cc3)nc3ccccc23)cc1,–
CC(C)(C)C(=O)N1CCN(c2cccc(Cl)c2)CC1,–
Cc1cccc(-c2nnc(-c3nc(NCc4ccccc4C)c4ccccc4n3)o2)c1,-91
O=C(CCc1cccnc1)N1CCC2(CN(Cc3cccc(F)c3)C2)C1,–
COc1cc2c(cc1CN1CCOC(CCNC(C)=O)C1)OCO2 (stereo not given),–
CN(C)CC1(O)CCCN(C(=O)CCOc2ccccc2)C1 (stereo not given),–
COc1cc(-c2cccc(NC(C)=O)c2)cc(OC)c1OC,–
CCc1c(C)nc2cc(-c3cc(C)on3)nn2c1N1CCN(Cc2ccccn2)CC1,-85
COc1ccc(Cl)cc1S(=O)(=O)N1CCc2nc(-c3ccc(C)cc3)sc2C1,–
Cc1nc(CN2CCN(C(=O)CCCc3nc(-c4ccccn4)no3)CC2)cs1,–
O=C(Nc1ccccc1)Nc1ccccc1SCCS(=O)(=O)c1ccc(Cl)cc1,–
COC(=O)CN1C(=O)N(CCc2ccccc2)C2(CCN(Cc3ccncc3)CC2)C1=O,–
CC(C)c1n[nH]c2c1CN(C(=O)c1ccc(C#CC(C)(C)O)o1)CC2,–
Cc1ccc(S(=O)(=O)N[C@H]2C=C[C@@H](CC(=O)NCc3ccc(Cl)c(Cl)c3)O[C@H]2CO)cc1,–
SMILES,Tg IFNy HTS
Cc1ccc(-n2cccc2)c(NC(=S)Nc2c(C)cccc2Cl)c1,–
CCn1ncnc1CN1CCCC(c2n[nH]c(=O)n2-c2ccccc2)C1 (stereo not given),–
CC(=O)OC1CCC2C3CCc4cc(O)ccc4C3CCC12C (stereo not given),–
Cc1ccc(-c2nnc(-c3nc(NCCCc4ccccc4)c4ccccc4n3)o2)cc1,–
Cn1cnc(CCNC(=O)C[C@@H]2CC[C@@H]3[C@H](COC[C@H](O)CN3C(=O)Nc3ccc(C(F)(F)F)cc3)O2)c1,–
CS(=O)(=O)N1CC(=O)N2[C@@H](CO)[C@H](c3ccc(C#Cc4ccc(F)cc4)cc3)[C@@H]2C1,–
Cc1cc2ncn(CCC(=O)Nc3nc(CC(N)=O)cs3)c2cc1C,–
CN(C)CCNC(=O)c1cc2cc(S(=O)(=O)N(C)C)ccc2n1Cc1ccncc1,–
COc1cc2c(cc1OC)C(c1sc3ccccc3c1Cl)=NCC2,-113
CC(=O)Cc1nsc(NC(=O)c2ccoc2COc2ccc(C)cc2)n1,–
COc1ccc(CCO[C@@H]2CCCC[C@H]2N2CC[C@@H](O)C2)cc1OC,–
CN(C)C(=O)N[C@@H]1CN(Cc2nccn2C)C2CCCOC21 (stereo not given in full),–
C[C@H]1CN([C@@H](C)CO)C(=O)c2c(c3ccccc3n2C)-c2ccccc2CO[C@H]1CN(C)Cc1cccc(C(F)(F)F)c1,–
CC1CCN(c2ncnc3c2cnn3CC(=O)Nc2ccc(F)c(Cl)c2)CC1,-85.7
COc1ccccc1-c1nc(Cn2nnc(C(=O)Nc3cc(Cl)ccc3C)c2C)c(C)o1,–
OCC1(Cc2cccc(C(F)(F)F)c2)CCN(c2ccc3ccccc3n2)CC1,–
O=C(NCCCN1CCOCC1)[C@@H]1[C@@H](CO)[C@@H]2Cn3c(cccc3=O)[C@H]1N2C(=O)NC1CCCC1,–
COc1cccc(NC(=O)c2nc(Nc3ccc(C)cc3)c3ccccc3n2)c1,-88.1
CN(C)CCCNC(=O)c1cc(-c2cnc(-c3ccccc3)nc2)cn1C,–
C=CC(=O)Nc1cc2c(Nc3ccc(F)c(Cl)c3)ncnc2cc1OCCCN1CCOCC1,–
C[C@@H]1CN([C@H](C)CO)S(=O)(=O)c2ccc(C#CC3(O)CCCC3)cc2O[C@H]1CN(C)C(=O)Nc1cccc(F)c1,-90
Cc1cccc(C2(O)C(=O)N(Cc3nc(-c4ccccc4)oc3C)c3ccccc32)c1 (stereo not given),–
COc1cc(NC(=O)Cn2ncc3c(N4CCC(C)CC4)ncnc32)cc(OC)c1OC,–
CCc1ccccc1NS(=O)(=O)c1cc2c3c(c1)CCN3C(=O)CC2,–
CC(Cc1ccc2c(c1)OCO2)CN1CC2C[C@@H](O)CN2C[C@H]1C (stereo not given in full),-86
CCOc1ccccc1CN(CC)C(=O)c1c[nH]c2ccc(OC)cc2c1=O,–

# High-throughput results as filed in PubChem BioAssay.
